In the library only some 0.89% were active in any assay of this set; here they are far more common.
CtBP-E1A inh: qHTS Assay for Inhibitors of the CtBP/E1A Interaction. AID 651724, 2012. AlphaScreen GST-E1A/His-CtBP binding, 1536-well; stronger effect = lower value. activity change, % (no concentration beside the values). CtBP / adenovirus E1A interaction (AlphaScreen). actives 0.49% (n = 340,000); in the data active means activity change below about -65%; inconclusive means mostly about -30% to -63%; further: on the % scale 0 is the no-effect control and ±100 the full control effect
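Steps: dispense buffer (Tris pH 8.0, NaCl 300 mM, TCEP 1 mM, BSA, Tween 20); add 5X protein mix (GST-E1A, His-CtBP, 125 nM each); pin 23 nL compound; 2 h at 37 °C, dark; add 5X beads (50 ug/mL); 1 h; read.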
CBFb RUNX1 block: qHTS Assay for Compounds Blocking the Interaction Between CBF-beta and RUNX1 for the Treatment of Acute Myeloid Leukemia | 230,000 tested, under 10 active | Potency, µM (highest dose often 59.8 µM), inactives show top-dose activity, negative = inhibition, most hits filed as inhibitors | AlphaScreen CBFb-His/RUNX1-biotin binding, biochemical; further: % of control where 0% means no effect
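Interaction loss through any mechanism counts as activity. Pre-formed complex of His-CBF-beta and biotin-RUNX1 (30 nM apiece) is incubated with compound 15 min, then with 50 ng nickel and 50 ng streptavidin beads for 90 min before AlphaScreen detection.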
L3MBTL1 block: qHTS Assay for the Inhibitors of L3MBTL1. Lethal(3)malignant brain tumor-like protein 1 (Homo sapiens), Q9Y468. AlphaScreen L3MBTL1–H3K9me1 peptide binding. Potency, µM (highest dose often 57.1 µM), for the others: at the highest dose activity, negative = inhibition, most hits filed as inhibitors. actives 0.66% (n = 230,000). AID 485360, 2010; further: potency means the concentration at half of the fitted maximal effect; on the % scale 0 is the no-effect control and ±100 the full control effect; nearly all actives have a fitted effect of over 60% in size
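Read-out is AlphaScreen signal from streptavidin donor and nickel chelate acceptor beads (10 ug/mL final each) bridging L3MBTL1 (50 nM) and biotinylated K9-monomethylated H3(1-15) peptide (75 nM), after 30 min compound exposure at room temperature.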
Six1-Eya2 blk: qHTS Assay for Inhibitors of the Six1/Eya2 Interaction; AID 651725, 2012; activity change, % (concentration not given with the values); Homeobox protein SIX1 (Homo sapiens) + Protein phosphatase EYA2 (Homo sapiens), …; AlphaScreen GST-Six1/His-Eya2 binding, biochemical; stronger effect = lower value; actives 0.56% (n = 360,000); in the data active means activity change below about -65%; inconclusive means mostly about -30% to -63%; further: on the % scale 0 is the no-effect control and ±100 the full control effect
Target sequence (O00167 whole entry, looked up): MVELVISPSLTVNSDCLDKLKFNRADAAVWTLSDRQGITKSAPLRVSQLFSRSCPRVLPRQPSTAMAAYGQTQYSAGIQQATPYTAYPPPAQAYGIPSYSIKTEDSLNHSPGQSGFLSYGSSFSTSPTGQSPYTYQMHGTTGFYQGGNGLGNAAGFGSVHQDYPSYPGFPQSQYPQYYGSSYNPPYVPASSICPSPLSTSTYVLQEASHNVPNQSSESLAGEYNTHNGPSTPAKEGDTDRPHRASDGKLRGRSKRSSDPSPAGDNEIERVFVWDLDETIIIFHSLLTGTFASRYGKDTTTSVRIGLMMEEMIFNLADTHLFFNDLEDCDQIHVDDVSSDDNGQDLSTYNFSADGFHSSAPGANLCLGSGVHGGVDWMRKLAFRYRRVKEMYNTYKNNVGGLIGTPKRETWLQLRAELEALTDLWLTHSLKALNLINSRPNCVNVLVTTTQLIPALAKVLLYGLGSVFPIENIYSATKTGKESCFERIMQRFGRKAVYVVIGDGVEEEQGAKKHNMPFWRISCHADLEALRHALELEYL
Target sequence (Q15475 whole entry, looked up): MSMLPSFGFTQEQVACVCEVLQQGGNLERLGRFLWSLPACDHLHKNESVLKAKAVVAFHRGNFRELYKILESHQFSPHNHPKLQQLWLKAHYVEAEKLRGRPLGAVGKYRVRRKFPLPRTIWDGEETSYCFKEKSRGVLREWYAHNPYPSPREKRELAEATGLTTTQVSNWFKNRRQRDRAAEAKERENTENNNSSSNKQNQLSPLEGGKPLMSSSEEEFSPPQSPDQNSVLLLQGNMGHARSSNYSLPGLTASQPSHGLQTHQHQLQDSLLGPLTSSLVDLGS
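Compounds are tested against tagged Six1 and Eya2 proteins bridged by glutathione donor and nickel acceptor beads; after a one-hour incubation at 37 °C without light, AlphaScreen emission is recorded.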
MBNL1-CUG inh: qHTS Assay for Inhibitors of MBNL1-poly(CUG) RNA binding. Muscleblind-like protein 1 (Homo sapiens), Q9NR56. TR-FRET MBNL1-His/biotin-(CUG)12 binding, 665/545 ratio. Potency, µM (titrated, usually from 57.5 µM), without a hit: at the top dose activity change, negative = inhibition, actives largely listed as inhibitors. actives 0.036% (n = 280,000). AID 2675, 2010; active means well fitted inhibition curve with a large enough effect in the signal ratio, with a control signal flat, not every such curve was filed as active; inconclusive means small, poorly fitted or top-dose-only effect, or effect the other way, or a change in a side signal; inactive means no such curve, though single readings can be large or run the other way; the % refers to the signal ratio; further: potency means the concentration at half of the fitted maximal effect; on the % scale 0 is the no-effect control and ±100 the full control effect
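TR-FRET readout: Ex 340 nm, 665/545 nm emission ratio, normalized to buffer-only (basal) and MBNL1-(CUG)12 controls. Complex of MBNL1-His with Biotin-(CUG)12, compounds 92 nM–58 uM, incubated 60 min at room temperature.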
Eya2 inh: qHTS Assay for Inhibitors of the Phosphatase Activity of Eya2. Potency, µM (doses to about 76.9 µM), inactives show top-dose activity, negative = inhibition, most hits filed as inhibitors. recombinant Eya2, OMFP fluorescence dephosphorylation (OMFP is methylfluorescein phosphate). actives 0.006% (n = 330,000). Protein phosphatase EYA2 (Homo sapiens), O00167; further: potency means the concentration at half of the fitted maximal effect; on the % scale 0 is the no-effect control and ±100 the full control effect
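Eya2 protein (added as 0.2 uM solution) was preincubated with compound for 10 min at ambient temperature in 50 mM HEPES pH 7.5, 50 mM NaCl, 5 uM MgCl2, 0.05% BSA, 1 mM DTT. OMFP (added at 50 uM) then reacted 10 min; fluorescence read at 485/525 nm.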
Active calls of the source: *; ? = inconclusive; · = no result shown; [ ] = another dose, or the depositor's remark. Unless noted, the call rests on the fitted dose curve; in most records, active means well fitted curve in the direction sought with a large enough effect; inconclusive means small, poorly fitted or top-dose-only effect, or another doubt; inactive means no such curve, though single readings can be large; an effect the other way counts as inactive or inconclusive.

SMILES	CtBP-E1A inh	CBFb RUNX1 block	L3MBTL1 block	Six1-Eya2 blk	MBNL1-CUG inh	Eya2 inh
CC(C)(C)c1ccc(C(=O)OCC(=O)N2CCC(c3ccccc3)=N2)cc1	0.0	·	1.1%	13.0	·	1.0%
O=C1CC(=O)N(Cc2ccco2)C(=S)N1	-5.6	·	·	?	-3.1%	35.1%
O=S(=O)(Cc1ccccc1)N1CCN(Cc2ccc3c(c2)OCO3)CC1	-1.9	-3.1%	·	-4.3	0.8%	·
O=C(COc1ccccc1C(=O)N/N=C\c1ccc(O)c(O)c1)N/N=C/c1ccc(O)c(O)c1	-76.7*	·	1.58µM*	-79.2*	?	2.1%
C/C(=N/Nc1ccccc1[N+](=O)[O-])c1ccc([N+](=O)[O-])cc1	·	·	·	-5.6	0.0%	-6.8%
Cc1c(N(C(=O)c2ccccn2)C2(C(=O)NC3CCCC3)CCCCC2)c(=O)n(-c2ccccc2)n1C	0.4	5.8%	·	-0.1	-3.3%	7.6%
COc1ccc(N=Nc2cnc(C)nc2-c2ccccc2)cc1	-29.1	?	-16.2%	?	22.3%	3.9%
CN=c1scc(-c2ccccc2F)n1/N=C/c1ccc[nH]1	-24.2	16.9%	·	-28.3	10.1%	1.3%
Cc1cccc(/C=N/N(CCO)C2=NS(=O)(=O)c3ccccc32)c1	-80.9*	-29.7%	11.6%	?	4.7%	7.4%
O=C1C(Cl)=C(NCCCO)C(=O)c2ccccc21	?	-8.0%	·	-19.3	?	-4.5%
CCN(CC)CCCNc1nc2ccccc2c2[nH]c3ccc(OC)cc3c12	-74.8*	·	·	?	·	·
O=[N+]([O-])c1ccccc1/C=N/N1CCN(Cc2ccccc2)CC1	-29.4	·	?	?	?	-6.8%
O=C(CSc1ccc(-c2cccnc2)nn1)c1ccc([N+](=O)[O-])cc1	-21.8	-14.4%	·	-14.3	?	-10.1%
Cc1ccc2cc(C3C(C#N)=C(N)Oc4c3ccc3cccnc43)c(=O)[nH]c2c1 (stereo not drawn)	-93.7*	?	29.1%	-71.7*	?	12.7%
O=C(O)c1ccc2c(c1)C(=O)N([C@H](Cc1c[nH]c3ccccc13)C(=O)O)C2=O	·	11.2%	8.4%	·	·	6.3%
O=C(CN(C(=O)c1csnn1)c1ccc(Br)cc1)NC1CCCCC1	-2.3	·	·	2.2	-0.8%	3.6%
CCC(C)[C@@H](N)C(=O)N/N=C/c1cccc2nccnc12 (stereo partly drawn)	-71.1*	-18.9%	-0.8%	-87.4*	·	5.7%
Oc1[nH]c2ccc(Br)cc2c1N=NC(=S)N1CCOCC1	?	·	?	-78.1*	·	-15.1%
O=C(CSc1ccc(-c2ccccn2)nn1)NCc1ccc(F)cc1	-65.8*	·	·	-81.0*	5.5%	-4.4%
CCN(CC(=O)Nc1c(C(=O)OC)[nH]c2ccccc12)c1ccc2c(c1)OCO2	?	7.4%	25.1µM*	?	-0.4%	-14.9%
O=C(O)c1ccc(/C=C/c2nc3sc4c(c3c(=O)[nH]2)CCC4)cc1	-23.0	-24.8%	?	-4.6	·	3.7%
CNc1cccc2c1C(=O)c1ccccc1C2=O	-2.6	·	8.91µM*	-87.5*	?	2.4%
O=C1C(NS(=O)(=O)c2cccs2)=C(N2CCN(Cc3ccccc3)CC2)C(=O)c2ccccc21	·	?	?	-71.7*	?	-5.2%
CCOC(=O)C1=C(C)N(C[C@@H]2CC[C@@H](Cc3ccc(-c4ccccc4)cc3)O2)C(=O)NC1c1ccc(SCc2ccco2)c([N+](=O)[O-])c1 (stereo partly drawn)	-1.9	·	31.6µM*	-10.0	·	0.4%

High-throughput results as filed in PubChem.
